# Several values for one entry are separate records, joined by “and”; a condition that tells them apart may be missing. Equal values may be shown once. Records with an inconclusive call do not appear. Where a call stands in place of a potency, no number is given. A number with no mark means an inactive call. Activity calls are given as the source filed them. Unless noted, the call rests on the fitted dose curve; in most records, active means well fitted curve in the direction sought with a large enough effect; inconclusive means small, poorly fitted or top-dose-only effect, or another doubt; inactive means no such curve, though single readings can be large; an effect the other way counts as inactive or inconclusive.
# Experiments:
# [1] = molecular target: Cellular tumor antigen p53 (Homo sapiens) (UniProt P04637); test: Primary qHTS for small molecule compounds that upregulate eGFP-tagged delta133p53alpha (in N-terminal) cells. (AID 2060322); settings: NCI-H358 eGFP-delta133p53alpha fluorescence, 24 h; activation: stronger effect = higher value; further: series mostly up to about 56 µM; nearly all actives have a fitted effect of over 75% in size
# How it was run: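 NCI-H358 cells pre-induced 24 h with 10 ng/ml doxycycline to express N-terminal eGFP-delta133p53alpha, then dosed 24 h at 37C without doxycycline; fixed, Hoechst-stained, GFP intensity by laser scanning cytometry, normalized to DMSO (0%) and 57.5 uM 5-azacytidine (100%).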
# [2] = molecular target: Cellular tumor antigen p53 (Homo sapiens) (UniProt P04637); test: Primary qHTS for small molecule compounds that upregulate eGFP-tagged delta133p53alpha (in C-terminal) cells. (AID 2060324)
# How it was run: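 NCI-H358 cells pre-induced 24 h with 100 ng/ml doxycycline to express delta133p53alpha-eGFP, then dosed in doxycycline-free medium for 24 h at 37C. Fixed, Hoechst-stained; GFP intensity by laser scanning cytometry, normalized to DMSO wells.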
# [3] = molecular target: Aldehyde dehydrogenase, mitochondrial (Homo sapiens) (UniProt P05091); test: qHTS for Inhibitors of the Aldehyde Dehydrogenase Family (ALDH2) Validation screens (AID 2061302; active means well fitted inhibition curve with a large enough effect; title and protocol of this record describe different tests)
# [4] = molecular target: Retinaldehyde dehydrogenase 3 (Homo sapiens) (UniProt P47895); test: qHTS for Inhibitors of the Aldehyde Dehydrogenase Family (ALDH1A3) Validation screen (AID 2061312); further: nearly all actives have a fitted effect of over 45% in size
# [5] = BET inhibitor-based combinations targeting novel dependencies in MECOM-rearranged (r) AML: SET-2 cell line (AID 2202231); settings: SET-2 AML cells viability, CellTiter-Glo luminescence, 48 h; viability: stronger effect = lower value, series mostly up to about 46 µM; further: nearly all actives have a fitted effect of over 35% in size
# How it was run: (§1)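 AML cell lines seeded at 500 cells/well, treated with 11-point dose curves for 48 h. Viability by CellTiter-Glo luminescence, normalised to DMSO and empty wells; activity expressed as AUC and per-cell-line Z-transformed AUC.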
# [6] = BET inhibitor-based combinations targeting novel dependencies in MECOM-rearranged (r) AML: OCI-AML3 cell line (AID 2202232); settings: Potency: OCI-AML3 viability; further: nearly all actives have a fitted effect of over 35% in size; further: potency means the concentration at half of the fitted maximal effect
# How it was run: as §1
# [7] = BET inhibitor-based combinations targeting novel dependencies in MECOM-rearranged (r) AML: MV-4-11 cell line (AID 2202233); further: nearly all actives have a fitted effect of over 45% in size; further: potency means the concentration at half of the fitted maximal effect
# How it was run: (§2)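 Cells at 500/well were exposed for 48 hr to MIPE v5.0 drugs as 11-point dose curves. Viability was read by CellTiter-Glo luminescence and normalized to DMSO and empty-well controls. Activity was expressed as AUC and per-cell-line Z-AUC.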
# [8] = BET inhibitor-based combinations targeting novel dependencies in MECOM-rearranged (r) AML: HNT-34 cell line (AID 2202234); further: nearly all actives have a fitted effect of over 35% in size
# How it was run: as §2
# [9] = BET inhibitor-based combinations targeting novel dependencies in MECOM-rearranged (r) AML: UCSD-AML1 cell line (AID 2202235); further: series mostly up to about 46 µM; nearly all actives have a fitted effect of over 40% in size
# How it was run: as §2
# [10] = BET inhibitor-based combinations targeting novel dependencies in MECOM-rearranged (r) AML: AML-191 cell line (AID 2202236; further: nearly all actives have a fitted effect of over 35% in size)
# How it was run: as §1
# [11] = BET inhibitor-based combinations targeting novel dependencies in MECOM-rearranged (r) AML: AML-194 cell line (AID 2202237; further: nearly all actives have a fitted effect of over 40% in size)
# How it was run: as §1
# [12] = molecular target: Retinaldehyde dehydrogenase 3 (Homo sapiens) (UniProt P47895); test: qHTS for Inhibitors of the Aldehyde Dehydrogenase Family (ALDH1A3) Primary screen (AID 2061315)
# Chain of Cellular tumor antigen p53 (Homo sapiens) (P04637 whole entry, looked up): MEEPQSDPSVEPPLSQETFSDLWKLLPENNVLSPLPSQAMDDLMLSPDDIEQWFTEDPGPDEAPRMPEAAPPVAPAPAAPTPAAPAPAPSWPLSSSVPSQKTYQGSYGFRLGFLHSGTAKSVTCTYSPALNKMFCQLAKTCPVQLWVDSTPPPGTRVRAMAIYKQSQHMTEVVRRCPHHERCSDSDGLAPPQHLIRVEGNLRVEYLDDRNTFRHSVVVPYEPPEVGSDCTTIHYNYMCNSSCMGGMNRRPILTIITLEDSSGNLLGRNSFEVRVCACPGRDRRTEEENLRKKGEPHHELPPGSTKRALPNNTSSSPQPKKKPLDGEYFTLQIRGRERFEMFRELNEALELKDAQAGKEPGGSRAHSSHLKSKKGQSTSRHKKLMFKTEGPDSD
SMILES,activation [1],Potency [2],Potency [3],Potency [4],viability [5],Potency [6],Potency [7],Potency [8],Potency [9],Potency [10],Potency [11],Potency [12]
O=C(O)CNC(=O)C(CS)Cc1ccccc1 (centres undefined),-14.4%,inactive,inactive,inactive,,,,,,,,
O=C1CCC(N2C(=O)c3ccccc3C2=O)C(=O)N1 (centres undefined),-0.565% and -9.78% and -7.37%,inactive,inactive,inactive,112%,inactive,inactive,inactive,inactive,inactive,inactive,
O=C(O)C1CCNCC1,-2.71%,inactive,inactive,inactive,,,,,,,,
O=[N+]([O-])c1ccc(CSc2ncnc3c2ncn3[C@@H]2O[C@H](CO)[C@@H](O)[C@H]2O)cc1,-20.8%,inactive,inactive,inactive,,,,,,,,
CCCCS(=N)(=O)CCC(N)C(=O)O (centres undefined),-49.8%,inactive,inactive,inactive,120%,9.59 µM (active),21.5 µM (active),inactive,inactive,inactive,inactive,
[Li+],-7.03%,inactive,inactive,inactive,,,,,,,,
Fc1ccc(C(OCCCc2cnc[nH]2)c2ccc(F)cc2)cc1,-45.7%,inactive,inactive,inactive,,,,,,,,
CCCCN(CCCC)CC(O)c1cc(Cl)cc2c1-c1ccc(Cl)cc1/C2=C/c1ccc(Cl)cc1 (centres undefined),22.6% and -82.3%,inactive,inactive,inactive,104%,inactive,inactive,inactive,inactive,inactive,inactive,
CC(C)NCC(O)c1ccc(NS(C)(=O)=O)cc1 (centres undefined),-72.6%,inactive,inactive,inactive,116%,inactive,inactive,inactive,inactive,,inactive,
CC(C)C[C@H](NC(=O)[C@@H](O)[C@H](N)Cc1ccccc1)C(=O)O,-10.8%,inactive,inactive,inactive,104%,inactive,inactive,inactive,inactive,inactive,inactive,
CCn1cc(C(=O)O)c(=O)c2cc(F)c(N3CCNC(C)C3)c(F)c21 (centres undefined),-0.837% and 16.4% and -15.6%,inactive,inactive,inactive,95.2%,inactive,inactive,inactive,inactive,inactive,inactive,
CC(=O)C(C)=O,-5.18%,inactive,inactive,inactive,,,,,,,,
Clc1nccc2c1ccc1ccccc12,-42.2%,inactive,inactive,inactive,,,,,,,,
Cc1cnc(NC(=O)C2=C(O)c3ccccc3S(=O)(=O)N2C)s1,-27.7% and -26.4% and -6.82%,inactive,inactive,inactive,110% and 107% and 111%,inactive,inactive,inactive,inactive,inactive,inactive,
O=c1[nH]c2ccccc2c2ccccc12,11.2%,inactive,inactive,inactive,,,,,,,,
CC(C)NCC(O)COc1ccc(CCOCC2CC2)cc1 (centres undefined),-6.83% and 29.3% and -23.2%,inactive,inactive,inactive,115%,inactive,inactive,inactive,inactive,inactive,inactive,
CCN(c1nc(N)c(C(=O)N=C(N)N)nc1Cl)C(C)C,-41.7%,inactive,inactive,inactive,,,,,,,,
NC(=O)c1cccc(N)c1,7.85%,inactive,inactive,inactive,120%,inactive,inactive,inactive,inactive,inactive,inactive,
COc1ccc([C@@H]2Sc3ccccc3N(CCN(C)C)C(=O)[C@@H]2OC(C)=O)cc1,17.5% and -3.98%,inactive,inactive,inactive,101%,inactive,inactive,inactive,inactive,inactive,inactive,
CCn1ccnc1CC1COc2ccccc2O1 (centres undefined),-21.8% and 27.7%,inactive,inactive,inactive,,,,,,,,
CC(CCc1ccccc1)NCC(O)c1ccc(O)c(C(N)=O)c1 (centres undefined),11.5% and 18%,inactive,inactive,inactive,,,,,,,,inactive

# — PubChem BioAssay (NCATS)
